High-throughput results as filed in PubChem.
DAX1 inh-1: inhibits human nuclear receptor DAX1. P51843. HEK293 Gal4-DAX1 luciferase reporter, luminescence. inhibition, % at 6.75 µM. hit rate 0.99% among 340,000. AID 504766;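 active means inhibition above the mean over all tested compounds plus 3 SD, cut at about 4.2% in these data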;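 further: 0% = DAX1-transfected cells with DMSO and 100% = empty-vector control cells with DMSO; inhibition shows as a rise in luminescence from relieved DAX1 repression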
Target sequence (P51843 207-470 limits assumed): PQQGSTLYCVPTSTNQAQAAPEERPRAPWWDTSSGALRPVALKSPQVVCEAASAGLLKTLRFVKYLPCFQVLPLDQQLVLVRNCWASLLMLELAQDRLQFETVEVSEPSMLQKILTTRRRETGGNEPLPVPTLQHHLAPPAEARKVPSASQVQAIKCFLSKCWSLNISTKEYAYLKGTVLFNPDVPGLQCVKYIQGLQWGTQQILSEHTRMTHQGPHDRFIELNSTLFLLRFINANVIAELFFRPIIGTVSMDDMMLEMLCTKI
ssDAF12 agonist: S. stercoralis DAF-12 activation, primary screen; HEK293 ssDAF-12/GRIP1 lit1-tk-luc reporter, luminescence; % of 3 µM dafachronic acid response; hit rate 1% among 370,000; activation, % at 6.8 µM;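 active means activation above the mean over all tested compounds plus 3 SD, cut at about 0.9% in these data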;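 further: 0% = DMSO-only wells and 100% = 3 µM delta7-dafachronic acid wells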
hcDAF-12 act: activators of H. contortus DAF-12 nuclear receptor; HEK293 hcDAF-12 lit1-tk-luc reporter, luminescence; 0% DMSO, 100% Δ7-dafachronic acid; activation, % at 6.8 µM; hit rate 1.4% among 370,000; AID 652067;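 active means activation above the mean of all tested compounds plus 3 SD, cut at about 5.5% in these data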;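 further: 100% = response to 3 µM Δ7-dafachronic acid high control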
hgDAF-12 ag: activates the H. glycines DAF-12 receptor ligand-binding domain | HEK293 GAL4-hgDAF12 UAS-luciferase reporter, agonist luminescence; normalized to butyrate control | activation, % at 6.8 µM | hit rate 1.8% among 370,000 | AID 687014;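 active means activation above a cutoff set at the mean of all screened compounds plus 3 SD, cut at about 10% in these data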;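 further: 0% = DMSO wells and 100% = sodium butyrate wells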
DAX1 inh-2: DAX1 (NR0B1) inhibition, primary screen; HEK293T StAR-luciferase reporter, SF-1/DAX-1 repression relief; inhibition, % at 6.8 µM; hit rate 1.1% among 370,000;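 active means inhibition above the mean over all tested compounds plus 3 SD, cut at about 3.6% in these data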;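 further: 0% = DAX-1 cells with DMSO and 100% = cells lacking DAX-1 with DMSO; higher inhibition means more luminescence from relief of DAX-1 repression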
LXR ag: LXR-beta agonism as hcDAF-12 counter-screen; shares compounds with hcDAF-12 act; HEK293 Gal4-LXR tk-luc reporter, luminescence, 24 h; normalized: DMSO 0%, positive control 100%; activation, % at 6.8 µM; 3,400 tested, under 10 active; AID 743027;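 active means mean percent activation of the reporter above a cutoff set as the average over tested compounds plus their standard deviation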
hcDAF12 ag: confirmation of H. contortus DAF-12 agonists. AID 743032. activation, % at 6.8 µM. HEK293 hcDAF-12 lit1-tk-luc reporter, luminescence; % of Δ7-dafachronic acid response. hit rate 61% among 3,400. shares compounds with hcDAF-12 act;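 active means mean activation across triplicate tests above the threshold derived from the earlier primary screen, cut at about 5.5% in these data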;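 further: 0% = DMSO only wells and 100% = 3 µM Δ7-dafachronic acid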
Numbers without * were called inactive; · = not tested or not shown. This is a sample that favours compounds with a hit; in the whole collection about 4.1% have one here.

SMILES	DAX1 inh-1	ssDAF12 agonist	hcDAF-12 act	hgDAF-12 ag	DAX1 inh-2	LXR ag	hcDAF12 ag
c1ccc(SCc2nc(-c3cccnc3)no2)cc1	2	0	7.3*	8	0	2	5.8*
CC1=NN(C(N)=S)C(=O)C1N=Nc1ccc(C)cc1C (stereo unspecified)	·	1.2*	12*	11*	1	1	13*
C[C@H](CO)N1C[C@H](C)[C@H](CN(C)C(=O)Nc2cccc(F)c2)Oc2cc(Br)ccc2S1(=O)=O	·	-1	-1	-1	-2	·	·
Cc1ccn2cc(-c3ccc(O)c(O)c3)nc2c1	-2	1	7.0*	9	3	1	7.5*
Cc1cc(C)cc(N(CC(=O)NCC2CCCO2)C(=O)CCC(=O)Nc2nccs2)c1 (stereo unspecified)	0	-1	1	0	0	·	·
Nc1ccccc1N1C(=O)c2cccc3cccc(c23)C1=O	·	0	6.7*	4	1	0	5
COc1ccc(Nc2ccc(C(=O)O)cc2[N+](=O)[O-])cc1	2	-1	-2	0	0	·	·
CCOC(=O)CC[C@@]1(C(=O)OCC)C[C@@H](CC(=O)N2CCCC2)C(=O)N2CCCC=C21	·	-1	1	-4	0	·	·
CCn1c(SCC(=O)NCCc2ccccc2)nc2c([nH]c3ccccc32)c1=O	0	0	7.2*	4	1	0	6.7*
Cc1cccn2c1nc(=S)n2C(=O)c1ccco1	1	0	9.5*	12*	2	1	9.2*
CN(C1CCCCC1)S(=O)(=O)c1ccc2c(c1)c(=O)c(C(=O)NCCN1CCCC1)cn2C	1	-1	3	1	1	·	·
C[C@@H]1ON(C)[C@H]2C[C@H]3c4[nH]c5cccc(Br)c5c4CCN3C(=O)[C@@H]12	·	-1	-2	0	0	·	·
Nc1ccc(C#Cc2ccccc2)cc1	1	-2	-2	-1	-1	·	·
O=C(CNc1ccccc1C(=O)O)c1ccccc1	1	1	7.7*	1	1	0	0
Cc1cccc2sc(NNC(=O)c3ccc4c(c3)OCCO4)nc12	2	0	9.4*	1	0	0	3
N/C(=N\N=C\c1cccc([N+](=O)[O-])c1)c1nonc1N	·	-1	2	7	1	·	·
COc1ccc2c(c1)c1c(c(=O)n(-c3ccc(C)cc3)c(=O)n1CC(=O)NCC1CCCO1)n2C (stereo unspecified)	-1	0	0	1	1	·	·
CCCc1nc2c3ccccc3ccn2c1Cc1cccc(Cl)c1	·	1	6.7*	12*	2	1	7.1*
CC(C)(C)c1ccc(CC(=O)N2CCC2(C)C(=O)NS(=O)(=O)c2ccc(F)cc2F)cc1 (stereo unspecified)	·	-2	-2	1	-1	·	·
O=C(CCC(=O)N1CCOc2ccccc21)NCCCN1CCCCC1	0	-1	0	1	1	·	·
COC(=O)C1CN(Cc2ccccc2)CCS(=O)(=O)N1Cc1ccc(C(F)(F)F)cc1 (stereo unspecified)	·	-2	-1	0	-2	·	·
O=C(c1ccccc1)c1cc2ccccc2oc1=O	0	0	6.9*	3	1	0	5
C(=C\c1ccc2ccccc2n1)/c1ccccc1	-2	1.3*	14*	6	2	1	13*
Cc1ccc2c(c1)CCCN2C(=O)c1cccs1	0	1	7.4*	0	1	0	3
O=C(CN1CCOCC1)N/N=C/c1cc2ccccc2nc1Cl	1	0	0	0	0	·	·
Clc1ccc(-c2cnn3c(-c4ccncc4)ccnc23)cc1	4	0	7.2*	13*	3	2	8.4*
Cn1cccc1/C=C1\CCc2ccccc2C1=O	-4	0	10*	10	3	1	11*
CCCCC(=O)N(C)c1c(C)nc2ccc(C(=O)N3CCN(C(=O)c4ccco4)CC3)cn12	·	-1	1	1	0	·	·
CC(=O)Nc1ccc(NC(=O)COc2ccc(Br)cc2C)cc1	2	-2	-1	1	1	·	·
